# D2 ag-1: agonists of human D2 dopamine receptor (beta-arrestin); DiscoveRx PathHunter D2 beta-arrestin, luminescence, 90 min; 100% = 57 uM dopamine signal; P14416; AID 624465; activation, % (test concentration not listed); 360,000 tested, 0.084% active; in the data active = activation above about 40%
# Target sequence (P14416 whole entry, looked up): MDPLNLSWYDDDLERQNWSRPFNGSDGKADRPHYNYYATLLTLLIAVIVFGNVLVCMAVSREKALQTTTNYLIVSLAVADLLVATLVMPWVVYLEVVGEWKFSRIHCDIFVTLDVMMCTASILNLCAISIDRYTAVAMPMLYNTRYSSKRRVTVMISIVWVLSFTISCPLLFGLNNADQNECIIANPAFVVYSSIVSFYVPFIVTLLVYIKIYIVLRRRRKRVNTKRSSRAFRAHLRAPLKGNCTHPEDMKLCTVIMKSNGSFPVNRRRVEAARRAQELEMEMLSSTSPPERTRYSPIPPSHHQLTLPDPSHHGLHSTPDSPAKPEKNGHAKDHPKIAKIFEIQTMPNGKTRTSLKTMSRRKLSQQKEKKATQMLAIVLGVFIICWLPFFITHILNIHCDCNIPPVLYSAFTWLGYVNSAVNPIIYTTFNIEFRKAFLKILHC
#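 Agonist mode: compounds alone added to overnight-plated D2 PathHunter cells for 90 min at 37 C, with 57 uM final dopamine (EC100) defining full response. Beta-arrestin recruitment detected by chemiluminescent reagent, read after 1 h at ambient temperature.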
# D2 PAM-1: positive allosteric modulators of human D2 dopamine receptor; 340,000 tested, 0.34% active; AID 485347; HEK293 T-REx D2, calcium flux, EC20 dopamine potentiation; P14416; potentiation, % at 10 µM;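 active = potentiation over 3 SD above the plate norm, cut at about 30% in these data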; note: 0% is about no effect
#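 Tetracycline-induced Hek293 Trex D2 cells, force-coupled to calcium, loaded with no-wash calcium dye. Compound added with 180 s kinetic read for agonism, then EC20 dopamine and a further 180 s read for potentiation.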
# D2 antagonist: antagonizes the human D2 dopamine receptor. P14416. HEK293 TREx D2 cells, calcium flux, dopamine EC80. 340,000 tested, 2% active. AID 485344. inhibition, % at 10 µM; in the data active = inhibition above about 30%; inactive = below that, where a call was filed; note: 0% is about no effect
#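 Read-out: kinetic calcium fluorescence (1 cycle/s) in inducible HEK293 T-REx D2 cells after an EC80 dopamine addition that followed 180 s compound preincubation. Loss of the dopamine response indicates antagonism.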
# D2 PAM-2: potentiates the human D2 dopamine receptor allosterically; AID 624464; 360,000 tested, 0.23% active; potentiation, % (test concentration not listed); P14416; DiscoveRx D2 beta-arrestin cells, luminescence, 90 min; 100% = 57 uM dopamine signal; in the data active = potentiation above about 50%
#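 PathHunter beta-arrestin assay in DiscoveRx D2 cells. Compounds were added with an EC20 of dopamine (50 nM final) for 90 min at 37 deg C. Luminescence was read 1 h after detection reagent, with 57 uM dopamine as the EC100 control.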
# D2 ag-2: agonists of human D2 dopamine receptor. activation, % at 2 µM. HEK293 T-REx D2 cells, calcium flux agonist mode. 340,000 tested, 0.53% active. P14416;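 active = activation over 3 SD above normal in the single-dose calcium agonist read, cut at about 30% in these data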; note: 0% is about no effect
#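 In this primary screen, compounds producing a positive calcium signal within 180 s of addition to tetracycline-induced, force-coupled HEK293 Trex D2 cells are flagged; cells are dye-loaded with a no-wash calcium kit beforehand.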
# * = called active by the depositor; ? = inconclusive; . = no result given. In the library only some 2.4% were active in any assay of this set; here they are far more common.
SMILES,D2 ag-1,D2 PAM-1,D2 antagonist,D2 PAM-2,D2 ag-2
CN1CCN(C(=O)c2ccccc2NC(=O)c2ccccc2Br)CC1,2,9,3,6,0
CCOC(=O)CN(C(=O)CSc1nnc2c(n1)[nH]c1ccccc12)c1ccccc1,-1,-9,7,-37,0
O=C(NCCOc1ccccc1F)c1cccc(S(=O)(=O)N2CCN(c3ccccc3)CC2)c1,3,5,35*,29,2
COc1ccccc1C1CCN(Cc2ccccc2)CC1,-8,-29,83*,-40,32*
COc1cc2c(=O)c(C(=O)c3ccc(F)cc3)cn(Cc3cccc(F)c3)c2cc1OC,.,4,.,.,0
O=C(c1cccc(S(=O)(=O)N2CCOCC2)c1)N1CCN(S(=O)(=O)c2cccs2)CC1,-3,-1,42*,-6,4
CCCCC(CC)CNC(=O)Cc1ccc(-n2c(=O)[nH]c3ccccc3c2=O)cc1 (configuration not stated),.,-13,.,.,.
CN(C)S(=O)(=O)c1cccc(C(=O)Nc2ccc(Cl)cn2)c1,-1,8,37*,-5,0
O=C(Nc1ccccc1C(=O)O)c1cccc(NC(=O)c2ccccc2Cl)c1,6,0,17,64*,1
COc1ccc(-n2c(=O)c3ccc(C(=O)NCc4ccc(C)cc4)cc3n(CC(=O)Nc3ccc(F)cc3)c2=O)cc1,.,12,.,.,1
CC(C)c1ccc(C(=O)CC2(O)C(=O)N(CCc3ccccc3)c3ccc(Cl)cc32)cc1 (configuration not stated),.,6,.,.,7
Cc1cc(C)c(C)c(OCc2nc(-c3cccnc3)no2)c1,-2,33*,-7,-31,0
CC1Oc2ccccc2C=C1/C=C1/SC(N2CCOCC2)=NC1=O (configuration not stated),-1,36*,-8,-1,0
OC(C#CCN1CCCCCC1)(c1ccccc1)c1cccnc1 (configuration not stated),0,-19,58*,-28,0
CCc1ccc(NC(=O)C(Cc2ccccc2)NS(=O)(=O)c2ccc3c(c2)CCN3C(C)=O)cc1 (configuration not stated),.,-14,.,.,1
Cn1cc(-c2cc3n(n2)CCC(=O)N3CCCC(=O)Nc2ccccc2Cl)c2ccccc21,.,7,.,.,.
O=C1C2C3CCC(O3)C2C(=O)N1c1cc(OCC(F)F)cc([N+](=O)[O-])c1 (configuration not stated),-5,-4,35*,-23,0
CCc1ccc(-c2nc(CS(=O)CC(=O)NCc3ccco3)c(C)o2)cc1 (configuration not stated),0,73*,-11,-2,0
O=C(COc1ccccc1-c1nc(-c2ccccc2)no1)Nc1ccc([N+](=O)[O-])cc1,.,.,.,.,-1
O=C(CCC1N=C2c3ccccc3N=C(SCc3ccccc3Cl)N2C1=O)N1CCN(c2ccccc2)CC1 (configuration not stated),.,-1,.,.,-1
O=C(c1ccco1)[C@@H]1[C@@H]2C(=O)N(c3ccc(F)cc3)C(=O)[C@@H]2[C@H]2C=Cc3ccccc3N21,-1,12,43*,-1,1
CC1CC(C)(C)Nc2ccc(OC(=O)c3ccco3)cc21 (configuration not stated),?,10,0,112*,1
COc1cc(C(=O)n2nc(-c3ccco3)nc2NCc2ccc(Cl)cc2)cc(OC)c1OC,.,8,.,.,0
OCCC1CN(C2CSCCSC2)CCN1Cc1ccccc1 (configuration not stated),-1,-3,-2,-20,0
CN1CCN(S(=O)(=O)c2cccc(C(=O)Oc3ccc(C(C)(C)C)cc3)c2)CC1,-1,5,34*,-7,1
SMILES,D2 ag-1,D2 PAM-1,D2 antagonist,D2 PAM-2,D2 ag-2
Cc1cccc(NC(=O)CCCN2C(=O)c3ccccc3C2=O)n1,-5,2,34*,-12,2
COc1cccc(N2C(=O)C(CC(=O)Nc3ccccc3)N(CCc3sccc3C)C2=O)c1 (configuration not stated),.,-22,.,.,0
NS(=O)(=O)c1ccc(CCNC(=O)Cn2c(=O)c3cccn3c3ccc(F)cc32)cc1,.,-6,.,.,1
CCC(=O)N1c2ccccc2CC1C(=O)NCCCN1CCN(c2cc(C)ccc2C)CC1 (configuration not stated),.,2,.,.,0
Cc1ccc(NC(=O)C(=O)NCC(c2cccnc2)N2CCc3ccccc3C2)cc1 (configuration not stated),.,9,.,.,-1
CCOC(=O)c1[nH]ncc1CN1CCCC(C(=O)c2cc(Cl)ccc2OC)C1 (configuration not stated),0,-27,73*,-6,1
O=C(N/N=C/c1ccccc1[N+](=O)[O-])c1cccs1,2,-13,-19,-2,0
O=C(COc1ccccc1)Nc1nnc2n1CCS2,.,5,.,.,0
CN1CCN(CCCCOc2ccc(F)cc2)CC1,-2,9,-8,-10,0
Cc1ccc(S(=O)(=O)N2CCCCC2)cc1C(=O)NC1CCCCC1,-2,42*,-5,-1,-2
O=C(CN1CCN(c2ccc([N+](=O)[O-])cc2Cl)CC1)N1CCOCC1,-1,-4,-9,1,0
COc1ccccc1C1CCN(Cc2cccc3ccccc23)CC1,0,-34,82*,-11,-3
COc1ccc(Cc2nc(-c3ccc(Br)cc3)no2)cc1,-1,-10,31*,18,0
COc1ccccc1-c1cc(NC(=O)COc2ccccc2Cl)n(-c2ccccc2)n1,.,6,.,.,1
C[C@@H]1CC2OC(=O)[C@@]3(C)C(=O)CC[C@@](C)(C23)[C@@]1(O)CCc1ccoc1 (some centres not stated),-1,-13,30*,1,0
CC(=O)c1ccc(N2CCN(CC(O)COC(c3ccccc3)c3ccccc3)CC2)cc1 (configuration not stated),-1,37*,-17,-12,-1
O=C(O)CC(NC(=O)Cc1ccc(Cl)cc1)c1ccco1 (configuration not stated),-2,39*,-10,-2,-1
CCC(=O)Nc1cccc(NC(=O)CSc2nnc(C3CC3)n2C)c1,-2,0,31*,2,0
O=C(Nc1cccc(F)c1)c1ccc(-c2ccccc2C(F)(F)F)o1,.,-3,-32,.,2

# Source: PubChem BioAssay
